{"source": "PubChem BioAssay AID2530", "about": "(National Center for Advancing Translational Sciences (NCATS), 2010)", "note": "Inconclusive results are not listed. Values without a mark were called inactive. Calls of active or inactive are those of the source. Calls come from the whole dose curve; as a rule, active = well fitted inhibition curve with a large enough effect; inconclusive = small, poorly fitted or top-dose-only effect; inactive = flat fitted curve, though single readings scatter. Potency is the fitted concentration of half-maximal effect."}
{"target": "Luciferin 4-monooxygenase (Photuris pensylvanica) (UniProt Q27757)", "assay": "Secondary Assay for Luciferase (Kinase-Glo TM) Inhibition Counterscreen;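 for activity, negative = inhibition: 0% = DMSO only and -100% = 40 µM SIB 1757 full inhibition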", "details": "Kinase-Glo luciferase enzyme, luminescence; series mostly up to 58.1 µM; activity, negative = inhibition: at the top concentration", "procedure": "NIH Chemical Genomics Center [NCGC] Malcolm Walkinshaw, Hugh Morgan, Linda Gilmore University of Edinburgh, UK MLPCN Grant: 1 R03 MH085697-01 NCGC Assay Overview: Luciferase (Kinase-Glo, Promega Corporation) was assayed for its ability to generate light using ATP and luciferin as substrates. The ATP concentration in the assay (10 uM) was within the linear range of enzyme activity for the assay conditions used. This assay was used as an counter screen for human pyruvate kinase M2 isoform.\nNCGC Assay Protocol Summary: Four uL of substrate mix (final concentration, 50 mM imidazole pH 7.2, 50 mM KCl, 7 mM MgCl2, 10 uM ATP, 0.01% Tween 20, 0.05% BSA) was dispensed into white 1536 well plates. Twenty-three nL of compound was delivered by a pin tool and 2 uL of luciferase detection mix (Kinase-Glo, Promega)) was added. Following 8-minute incubation at ambient temperature, luminescence was measured by a ViewLux (Perkin Elmer) at 5 seconds exposure/plate. Data were normalized to the controls for basal activity (DMSO only) and 100% inhibition (40 uM SIB 1757) and curve fitting was performed using Hill equation.", "units": {"activity, negative = inhibition": "%"}}
{"smiles": "O=C(/C=C1\\C(=O)Nc2ccccc21)/C=C1\\C(=O)Nc2ccccc21", "activity, negative = inhibition": -14.8}
{"smiles": "O=C1CCc2cc(S(=O)(=O)Nc3cccc4ccccc34)ccc2N1", "activity, negative = inhibition": -0.456}
{"smiles": "Cc1ccc(NS(=O)(=O)c2cccc(C(=O)O)c2)cc1C", "activity, negative = inhibition": -3.53}
{"smiles": "CCOC(=O)Cc1csc(NC(=S)NC(=O)c2ccc([N+](=O)[O-])cc2)n1", "activity, negative = inhibition": 1.5}
{"smiles": "Cc1cc(C)c2c(=O)n(CC(=O)Nc3cccc(Cl)c3C)sc2n1", "activity, negative = inhibition": -15.8}
{"smiles": "O=C(Nc1ccc2c(c1)OCCO2)c1ccccn1", "Potency": "18.3 µM (active)"}
{"smiles": "Cc1ccccc1NS(=O)(=O)c1ccc2c(c1)CCC(=O)N2", "activity, negative = inhibition": 0.467}
{"smiles": "Cc1ccc(NS(=O)(=O)c2ccc(N3CCCC3=O)cc2)cc1C", "activity, negative = inhibition": -2.22}
{"smiles": "CC(=O)N1CCCc2cc(S(=O)(=O)Nc3ccc(C)c(C)c3)ccc21", "activity, negative = inhibition": -2.94}
{"smiles": "CN=c1nc(-c2ccccc2)n(-c2ccccc2)s1", "activity, negative = inhibition": -0.55}
{"smiles": "O=C1c2ccccc2C(=O)N1c1cccnc1", "activity, negative = inhibition": -2.37}
{"smiles": "COc1ccc(-c2nc(-c3ccccn3)no2)cc1", "Potency": "2.91 µM (active)"}
{"smiles": "O=CN/C=C/c1cc(O)ccc1O", "activity, negative = inhibition": -4.82}
{"smiles": "O=C1c2ccccc2C(=O)N1c1nccs1", "activity, negative = inhibition": 1.91}
{"smiles": "O=C1CCc2cc(S(=O)(=O)NCc3ccccc3)ccc2N1", "activity, negative = inhibition": -4.55}
{"smiles": "Cc1cccc(NS(=O)(=O)c2ccc3c(c2)CCC(=O)N3)c1", "activity, negative = inhibition": -6.26}
{"smiles": "COc1ccc(-c2cc3nc(C)n(N)c(=O)c3s2)cc1", "Potency": "2.31 µM (active)"}
{"smiles": "Cc1occc1C(=O)O/N=C(\\N)c1ccccc1", "Potency": "6.51 µM (active)"}
{"smiles": "Cc1cccc(OC2=NS(=O)(=O)c3ccccc32)c1", "activity, negative = inhibition": -3.94}
{"smiles": "O=C1CCc2cc(S(=O)(=O)Nc3ccccc3F)ccc2N1", "activity, negative = inhibition": 3.13}
{"smiles": "Cc1cc(C)n2c(Nc3ccccc3)c(-c3ccc(C)o3)nc2n1", "activity, negative = inhibition": -1.93}
{"smiles": "COc1ccc(NS(=O)(=O)c2ccc3c(c2)CCC(=O)N3)cc1", "activity, negative = inhibition": 1.39}
{"smiles": "O=C1c2ccccc2C(=O)C1c1ccnc2ccccc12", "activity, negative = inhibition": -23.6}
{"smiles": "Cn1c(-c2ccc(Br)o2)nc2ccccc21", "Potency": "10.3 µM (active)"}
{"smiles": "Cc1ccc(NS(=O)(=O)c2ccc3c(ccn3C)c2)cc1C", "activity, negative = inhibition": 1.35}
{"smiles": "O=C1CCc2cc(S(=O)(=O)Nc3cccc(C(F)(F)F)c3)ccc2N1", "activity, negative = inhibition": -1.7}
{"smiles": "O=C1c2ccccc2C(=O)N1c1cccc(O)c1", "activity, negative = inhibition": -6.54}
{"smiles": "Fc1ccc(-c2nc3n(n2)Cc2ccccc2-3)cc1", "Potency": "7.3 µM (active)"}
{"smiles": "Cc1ccc(NS(=O)(=O)c2ccc(Cl)cc2)cc1C", "activity, negative = inhibition": -0.974}
{"smiles": "Cc1c(C(=O)NC(=S)Nc2ccc(NC(=O)c3cccs3)cc2)oc2ccccc12", "activity, negative = inhibition": -3.45}
{"smiles": "CN1CCc2cccc3c2C1Cc1ccc(O)c(O)c1-3", "note": "(stereo not given)", "activity, negative = inhibition": 1.25}
{"smiles": "Cc1ccc(NS(=O)(=O)c2cc3c(cc2-c2ccsc2)NC(=O)CO3)cc1C", "activity, negative = inhibition": -1.05}
{"smiles": "COc1ccc2c(c1)c1ccc3c(c1n2C)C(=O)C=CC3=O", "activity, negative = inhibition": -11.3}
{"smiles": "Cc1nc(-c2ccc(S(=O)(=O)Nc3ccc(C)c(C)c3)s2)cs1", "activity, negative = inhibition": 1.99}
{"smiles": "Cc1ccc(NS(=O)(=O)c2ccc3ccccc3c2)cc1C", "activity, negative = inhibition": 1.5}
{"smiles": "CC(=O)N1CCc2cc(S(=O)(=O)Nc3ccc(C)c(C)c3)ccc21", "activity, negative = inhibition": -18.9}
{"smiles": "CN(C)c1cccc(S(=O)(=O)N2CCN(S(=O)(=O)c3ccc4c(c3)OCCO4)CC2)c1", "activity, negative = inhibition": -3.54}
{"smiles": "Cc1nc(-c2ccc(C(=O)Nc3ccccc3F)cc2)cs1", "Potency": "11.6 µM (active)"}
{"smiles": "O=C1c2ccccc2C(=O)N1c1ncccc1O", "activity, negative = inhibition": -2.76}
{"smiles": "N/C(=N\\OC(=O)c1ccccc1)c1ccccn1", "Potency": "4.61 µM (active)"}
